From PubChem BioAssay AID1377 (University of Pittsburgh Molecular Library Screening Center, 2008)
About 830 (0.38%) of roughly 220,000 compounds were called active.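 The calls were made as follows: active = activation, scaled between plate controls, above about 75% (limit read from the data); inactive = activation under that limit.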 Shown is part of a subset that was picked to be rich in actives.

Assay: rescue of L929 cells from zVAD death – primary screen (AID 1377);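 also: 0% = zVAD with DMSO and 100% = DMSO alone without zVAD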
Conditions: L929 zVAD necroptosis rescue, ATP luminescence, 24 h, at 10 µM, stronger effect = higher value; with zVAD 60 µM unless noted

| Structure (SMILES) | viability rescue |
| --- | --- |
| CC(=O)c1cc(C#N)c(SCC(=O)C(C)(C)C)nc1C | 0.46% (inactive) |
| O=C(c1ccco1)N1CCN(CCOc2ccccc2)CC1 | -0.6% (inactive) |
| Oc1ccc(/C=N/Nc2ccc(C(F)(F)F)cn2)cc1O | 78.6% (active) |
| COc1cccc(Nc2nc(N)c([N+](=O)[O-])c(NCc3ccco3)n2)c1 | -0.44% (inactive) |
| CCn1c(SCCC(C)C)nnc1-c1c[nH]c2ccccc12 | 81.2% [with zVAD 20 µM] (active) |
| Cc1ccc(NC(=O)COc2ccc(-n3ccnc3)cc2)cc1Cl | 76.3% [with zVAD 20 µM] (active) |
| COc1cc([C@H](Cc2ccccc2)NC(C)=O)oc(=O)c1 | -0.39% (inactive) |
| CCOc1ccc(Nc2nc(Cl)nc(N3CCN(c4ccc(OC)cc4)CC3)n2)cc1 | 0.74% (inactive) |
| NC1=NC[C@@H](Cc2ccc(O)cc2)N1CC1CCCCC1 | 0.84% (inactive) |
| Cc1cccc(C)c1NC(=O)CSc1ccc([N+](=O)[O-])cn1 | 1.1% (inactive) |
| CSc1nc2c(c(=O)[nH]1)C(c1cccc(Cl)c1Cl)CC(=O)N2 (stereo unspecified) | 0.3% (inactive) |
| COCCN(C(=O)c1ccccc1F)c1c(N)n(Cc2ccccc2)c(=O)[nH]c1=O | 1.78% (inactive) |
| Cc1cccc(NC(=O)/C=C/c2ccc3c(c2)OCO3)n1 | 0.85% [with zVAD 20 µM] (inactive) |
| CCCN=C1NC(=O)C(CC(=O)NCCc2ccc(OC)c(OC)c2)S1 (stereo unspecified) | 0.51% [with zVAD 20 µM] (inactive) |
| COCCCNC(=O)c1ccc2c(c1)ncn2-c1ccccc1OC | 13.6% (inactive) |
| Cc1cc(=O)oc2cc(OCC(=O)Nc3nnc(C4CC4)s3)ccc12 | -0.67% (inactive) |
| Brc1cc(/C=N/n2cnnc2)oc1Br | 0.56% (inactive) |
| Nc1ccc(Nc2ccccc2)cc1 | 0.51% [with zVAD 20 µM] (inactive) |
| Cc1ccc(N2C(=O)C(CC(=O)Nc3cccc(F)c3)N(CCc3ccncc3)C2=O)cc1 (stereo unspecified) | 6.31% (inactive) |

| Structure (SMILES) | viability rescue |
| --- | --- |
| CCc1ccc(C2C(C#N)=C(N)N(N3CCOCC3)C3=C2C(=O)CC(C)(C)C3)s1 (stereo unspecified) | -0.95% (inactive) |
| Cc1noc(C)c1C(=O)OCC(=O)N1CCN(S(=O)(=O)c2ccc3ccccc3c2)CC1 | 0.85% (inactive) |
| CC(C)OCCCNc1ncnc2c1[nH]c1ccc(F)cc12 | 4.34% [with zVAD 20 µM] (inactive) |
| COc1ccc(C(CCN(Cc2ccc(OC)c(OC)c2)C(=O)CCl)c2ccccc2)cc1 (stereo unspecified) | 36.4% [with zVAD 20 µM] (inactive) |
| CCOc1ccc(NC(=O)c2ccc(CSc3nnnn3C)cc2)cc1 | 1.6% (inactive) |
| Cn1c2ccc(F)cc2c2nnc(NN)nc21 | 1.53% (inactive) |
| Cn1c(=O)c2c(nc(NCc3ccccc3)n2CC(N)=O)n(C)c1=O | -0.38% (inactive) |
| Cc1cc(C)nc(-n2nc(C)cc2NC(=O)c2ccc(F)cc2F)n1 | 0.15% (inactive) |
| O=C(NC(=S)Nc1ccc2oc(=O)ccc2c1)c1ccc(-c2cccc(Cl)c2Cl)o1 | 0.38% (inactive) |
| CCOC(=O)c1cn[nH]c1NC(=S)Nc1ccccc1 | 2.47% (inactive) |
| NNC(=O)c1ccc(Cl)cc1Cl | 0.33% (inactive) |
| COC(=O)c1cccnc1NC(=S)NC(C)C | -0.14% (inactive) |
| CCn1c(SCC(=O)Nc2ccc(OC)c(OC)c2)nnc1-c1c[nH]c2ccccc12 | 1.56% [with zVAD 20 µM] (inactive) |
| CCCOC(=O)c1c(NC(=O)c2cnn3c2NC(c2ccccc2)CC3C(F)(F)F)sc2c1CCCC2 (stereo unspecified) | 7.75% [with zVAD 20 µM] (inactive) |
| CCc1c(SCCC(=O)O)nc2ccccc2c1C | 5.34% (inactive) |
| CN1CCN(C2=NCCO2)CC1 | 1% (inactive) |
| O=C(Cc1coc2ccc3ccccc3c12)NCc1cccs1 | 0.48% (inactive) |
| Cc1cc(C(=O)N2CCC(C(=O)O)CC2)c(C(F)(F)F)o1 | -0.1% (inactive) |
| O=C(CSc1ccc([N+](=O)[O-])cn1)Nc1ccc(N2CCOCC2)cc1 | 16.6% (inactive) |

| Structure (SMILES) | viability rescue |
| --- | --- |
| CC(=O)Oc1ccc(C(=O)Nc2nccs2)cc1 | 101% [with zVAD 20 µM] (active) |
| CCCn1c(SCC(=O)Nc2cccc(C(=O)OCC)c2)nnc1-c1ccoc1C | -0.07% [with zVAD 20 µM] (inactive) |
| O=C(COC(=O)c1ccc(Cl)nc1)NCc1cccs1 | 1% (inactive) |
| CC1CCCC(C)N1CCCNC(=O)c1cc2c(=O)n(C)c3ccccc3c2n1C (stereo unspecified) | 80.8% [with zVAD 20 µM] (active) |
| CCc1ccccc1N1CN(Cc2ccco2)CNC1=S | 0.22% (inactive) |
| O=C(Nc1ccc(Cl)cn1)c1cnn2cccnc12 | -0.65% (inactive) |
| c1ccc(Nc2nc(N3CCOCC3)c3ccccc3n2)cc1 | -0.17% (inactive) |
| COc1cc(/C=N\Nc2nc(-c3cccs3)c(NC(C)=O)s2)ccc1O | 2.98% (inactive) |
| O=C(c1ccco1)N1CCN(C(=O)c2ccc(COc3ccc(F)cc3)o2)CC1 | 77.8% [with zVAD 20 µM] (active) |
| Cc1cc(C)nc(-n2nc(C)cc2NC(=O)c2ccc(Br)o2)n1 | 82.2% [with zVAD 20 µM] (active) |
| COc1ccccc1OCc1ccc(C(=O)N2CCN(C)CC2)o1 | 0.99% (inactive) |
| CC(=O)Nc1ccc(/C=C/C(=O)c2ccccc2)cc1 | 0.6% (inactive) |
| Cc1ccccc1NC(=O)CNc1ccccc1N1CCCCC1 | 0.17% [with zVAD 20 µM] (inactive) |
| Cc1cc(-n2cnc(-c3cn(C)nc3C)n2)no1 | 80.2% (active) |
| CCOC(=O)N1CCN(C(=O)CNC(=O)Cc2ccc(Cl)cc2)CC1 | 80.3% (active) |
| CC1CCCCC1NC(=O)CO/N=C/c1ccc(OC(F)F)cc1 (stereo unspecified) | 0.48% (inactive) |
| COc1ccc(-c2csc(Nc3ccc(O)cc3)n2)cc1 | 93% (active) |
| Cc1ccc(-c2csc(N(Cc3ccco3)C(=O)c3cccs3)n2)cc1 | -0.54% (inactive) |
